# Measured values as given in ChEMBL document CHEMBL2218924, “A broad activity screen in support of a chemogenomic map for kinase signalling research and drug discovery” (Biochem J, 2013).
# Tests used:
# [1] = biological target: T1, Ephrin type-A receptor 3 (Homo sapiens) (UniProt P29320); conditions: at 10 µM
# T1 sequence (whole entry): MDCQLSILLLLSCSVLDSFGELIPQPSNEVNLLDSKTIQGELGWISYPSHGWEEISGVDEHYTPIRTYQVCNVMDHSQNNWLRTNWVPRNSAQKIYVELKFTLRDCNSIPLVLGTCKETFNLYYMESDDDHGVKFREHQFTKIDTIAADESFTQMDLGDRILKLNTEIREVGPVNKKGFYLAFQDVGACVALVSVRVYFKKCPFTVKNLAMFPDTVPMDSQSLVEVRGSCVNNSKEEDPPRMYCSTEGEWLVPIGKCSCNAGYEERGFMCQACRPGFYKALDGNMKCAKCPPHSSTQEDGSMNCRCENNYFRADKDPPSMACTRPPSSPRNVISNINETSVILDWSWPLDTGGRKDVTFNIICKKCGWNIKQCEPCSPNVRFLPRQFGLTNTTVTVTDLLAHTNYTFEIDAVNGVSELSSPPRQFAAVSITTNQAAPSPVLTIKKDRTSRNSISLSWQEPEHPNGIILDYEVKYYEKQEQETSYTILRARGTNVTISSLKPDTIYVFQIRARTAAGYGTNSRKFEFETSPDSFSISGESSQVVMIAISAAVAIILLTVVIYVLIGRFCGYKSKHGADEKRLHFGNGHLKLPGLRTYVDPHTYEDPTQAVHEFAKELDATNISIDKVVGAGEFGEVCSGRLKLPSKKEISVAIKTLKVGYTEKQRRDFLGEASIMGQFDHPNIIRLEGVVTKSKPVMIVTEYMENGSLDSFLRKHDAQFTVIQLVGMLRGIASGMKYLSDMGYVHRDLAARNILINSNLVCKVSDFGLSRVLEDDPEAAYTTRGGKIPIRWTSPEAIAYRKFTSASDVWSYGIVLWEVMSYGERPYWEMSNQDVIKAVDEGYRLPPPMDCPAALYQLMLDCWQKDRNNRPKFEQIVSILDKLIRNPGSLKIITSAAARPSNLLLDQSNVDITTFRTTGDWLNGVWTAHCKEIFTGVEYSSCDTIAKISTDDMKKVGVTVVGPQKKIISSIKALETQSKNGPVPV
# [2] = biological target: Ephrin type-A receptor 7 (Homo sapiens) (UniProt Q15375); conditions: at 10 µM
# [3] = biological target: Receptor tyrosine-protein kinase erbB-4 (Homo sapiens) (UniProt Q15303); conditions: at 1 µM
# [4] = biological target: Receptor tyrosine-protein kinase erbB-4 (Homo sapiens) (UniProt Q15303); conditions: at 10 µM
# [5] = biological target: Ephrin type-A receptor 5 (Homo sapiens) (UniProt P54756); conditions: at 1 µM
# [6] = biological target: Ephrin type-A receptor 7 (Homo sapiens) (UniProt Q15375); conditions: at 1 µM
# [7] = biological target: T2, Ephrin type-B receptor 3 (Homo sapiens) (UniProt P54753); conditions: at 10 µM
# T2 sequence (whole entry): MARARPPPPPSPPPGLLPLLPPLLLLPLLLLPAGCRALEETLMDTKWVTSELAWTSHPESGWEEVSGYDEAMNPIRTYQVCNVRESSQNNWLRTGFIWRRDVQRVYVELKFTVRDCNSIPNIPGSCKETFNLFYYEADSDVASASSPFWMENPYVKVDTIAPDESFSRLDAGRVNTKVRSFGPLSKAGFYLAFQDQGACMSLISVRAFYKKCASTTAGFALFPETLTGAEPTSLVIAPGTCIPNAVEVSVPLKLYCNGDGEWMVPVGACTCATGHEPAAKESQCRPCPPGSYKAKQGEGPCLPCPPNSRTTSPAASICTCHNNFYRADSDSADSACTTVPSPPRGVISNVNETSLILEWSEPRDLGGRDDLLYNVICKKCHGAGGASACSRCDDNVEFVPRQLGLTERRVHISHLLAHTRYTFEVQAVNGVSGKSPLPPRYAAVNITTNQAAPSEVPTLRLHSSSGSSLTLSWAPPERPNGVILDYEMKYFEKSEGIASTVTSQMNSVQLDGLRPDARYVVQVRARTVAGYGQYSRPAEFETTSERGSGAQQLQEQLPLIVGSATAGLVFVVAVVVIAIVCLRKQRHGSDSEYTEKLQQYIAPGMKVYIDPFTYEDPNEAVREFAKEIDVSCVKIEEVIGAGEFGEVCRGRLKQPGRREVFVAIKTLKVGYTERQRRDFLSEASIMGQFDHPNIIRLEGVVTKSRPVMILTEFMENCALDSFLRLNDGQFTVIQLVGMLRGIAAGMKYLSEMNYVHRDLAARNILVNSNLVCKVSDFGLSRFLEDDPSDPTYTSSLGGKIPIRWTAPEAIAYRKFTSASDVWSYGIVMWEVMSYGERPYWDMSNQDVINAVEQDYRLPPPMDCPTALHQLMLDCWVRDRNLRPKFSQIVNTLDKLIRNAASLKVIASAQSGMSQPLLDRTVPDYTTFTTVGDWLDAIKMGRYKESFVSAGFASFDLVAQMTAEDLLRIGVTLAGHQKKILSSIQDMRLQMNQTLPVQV
# [8] = biological target: T3, Ephrin type-B receptor 4 (Homo sapiens) (UniProt P54760); conditions: at 1 µM
# T3 sequence (whole entry): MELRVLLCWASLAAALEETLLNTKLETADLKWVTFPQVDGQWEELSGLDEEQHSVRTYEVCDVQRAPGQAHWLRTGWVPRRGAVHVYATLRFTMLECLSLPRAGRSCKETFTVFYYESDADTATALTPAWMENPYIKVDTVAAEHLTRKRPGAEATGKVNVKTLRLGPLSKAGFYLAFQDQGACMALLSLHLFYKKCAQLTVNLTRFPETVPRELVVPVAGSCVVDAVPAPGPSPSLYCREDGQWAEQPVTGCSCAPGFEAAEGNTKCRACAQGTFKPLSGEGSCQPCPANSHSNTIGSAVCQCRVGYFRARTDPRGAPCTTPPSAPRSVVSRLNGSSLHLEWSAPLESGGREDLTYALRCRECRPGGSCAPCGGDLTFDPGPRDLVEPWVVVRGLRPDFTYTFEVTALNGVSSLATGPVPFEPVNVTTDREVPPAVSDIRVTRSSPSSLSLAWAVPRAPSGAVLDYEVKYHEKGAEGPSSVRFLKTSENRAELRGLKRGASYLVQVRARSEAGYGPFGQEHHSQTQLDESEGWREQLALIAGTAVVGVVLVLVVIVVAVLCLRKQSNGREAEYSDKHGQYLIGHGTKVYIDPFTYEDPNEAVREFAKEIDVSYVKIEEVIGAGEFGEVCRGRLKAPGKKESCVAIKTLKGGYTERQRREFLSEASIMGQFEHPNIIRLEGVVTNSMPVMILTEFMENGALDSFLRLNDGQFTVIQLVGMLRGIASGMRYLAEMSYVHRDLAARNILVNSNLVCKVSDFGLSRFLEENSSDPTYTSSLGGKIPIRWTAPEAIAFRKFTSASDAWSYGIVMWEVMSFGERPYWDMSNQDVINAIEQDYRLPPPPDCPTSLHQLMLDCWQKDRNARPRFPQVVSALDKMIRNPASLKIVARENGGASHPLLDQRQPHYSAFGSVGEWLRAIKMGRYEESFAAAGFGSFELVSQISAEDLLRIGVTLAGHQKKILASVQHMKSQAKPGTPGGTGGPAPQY
# [9] = biological target: T3, Ephrin type-B receptor 4 (Homo sapiens); conditions: at 10 µM
# [10] = biological target: Focal adhesion kinase 1 (Homo sapiens) (UniProt Q05397); conditions: at 1 µM
# Sequence of Focal adhesion kinase 1 (Homo sapiens) (Q05397 2-1052 limits assumed): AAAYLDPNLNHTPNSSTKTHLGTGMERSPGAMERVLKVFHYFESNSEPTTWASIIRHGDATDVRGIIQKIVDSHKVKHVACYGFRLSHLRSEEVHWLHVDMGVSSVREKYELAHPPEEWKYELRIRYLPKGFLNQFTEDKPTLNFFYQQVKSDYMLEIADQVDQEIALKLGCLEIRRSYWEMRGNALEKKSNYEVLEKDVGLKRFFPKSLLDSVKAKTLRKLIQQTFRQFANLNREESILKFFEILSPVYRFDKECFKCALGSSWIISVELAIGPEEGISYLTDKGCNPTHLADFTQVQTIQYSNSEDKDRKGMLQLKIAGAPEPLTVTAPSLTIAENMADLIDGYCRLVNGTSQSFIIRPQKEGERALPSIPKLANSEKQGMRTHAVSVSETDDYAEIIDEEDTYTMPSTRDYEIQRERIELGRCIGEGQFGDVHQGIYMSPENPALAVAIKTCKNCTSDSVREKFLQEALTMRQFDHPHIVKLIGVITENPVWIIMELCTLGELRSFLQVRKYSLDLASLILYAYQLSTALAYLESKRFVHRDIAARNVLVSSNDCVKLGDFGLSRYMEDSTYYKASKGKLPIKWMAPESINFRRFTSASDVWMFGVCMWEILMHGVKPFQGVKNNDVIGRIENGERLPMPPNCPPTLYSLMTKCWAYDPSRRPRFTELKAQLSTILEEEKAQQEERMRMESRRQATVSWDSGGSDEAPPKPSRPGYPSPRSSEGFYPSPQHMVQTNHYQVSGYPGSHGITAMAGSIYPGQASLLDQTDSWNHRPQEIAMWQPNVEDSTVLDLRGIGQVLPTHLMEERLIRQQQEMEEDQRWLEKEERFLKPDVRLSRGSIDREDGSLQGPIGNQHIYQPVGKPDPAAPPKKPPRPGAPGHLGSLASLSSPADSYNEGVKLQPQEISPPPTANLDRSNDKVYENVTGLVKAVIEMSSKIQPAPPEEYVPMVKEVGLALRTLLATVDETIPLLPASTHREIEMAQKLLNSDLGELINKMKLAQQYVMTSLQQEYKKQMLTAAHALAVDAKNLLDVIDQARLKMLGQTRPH
# Sequence of Receptor tyrosine-protein kinase erbB-4 (Homo sapiens) (Q15303 whole entry): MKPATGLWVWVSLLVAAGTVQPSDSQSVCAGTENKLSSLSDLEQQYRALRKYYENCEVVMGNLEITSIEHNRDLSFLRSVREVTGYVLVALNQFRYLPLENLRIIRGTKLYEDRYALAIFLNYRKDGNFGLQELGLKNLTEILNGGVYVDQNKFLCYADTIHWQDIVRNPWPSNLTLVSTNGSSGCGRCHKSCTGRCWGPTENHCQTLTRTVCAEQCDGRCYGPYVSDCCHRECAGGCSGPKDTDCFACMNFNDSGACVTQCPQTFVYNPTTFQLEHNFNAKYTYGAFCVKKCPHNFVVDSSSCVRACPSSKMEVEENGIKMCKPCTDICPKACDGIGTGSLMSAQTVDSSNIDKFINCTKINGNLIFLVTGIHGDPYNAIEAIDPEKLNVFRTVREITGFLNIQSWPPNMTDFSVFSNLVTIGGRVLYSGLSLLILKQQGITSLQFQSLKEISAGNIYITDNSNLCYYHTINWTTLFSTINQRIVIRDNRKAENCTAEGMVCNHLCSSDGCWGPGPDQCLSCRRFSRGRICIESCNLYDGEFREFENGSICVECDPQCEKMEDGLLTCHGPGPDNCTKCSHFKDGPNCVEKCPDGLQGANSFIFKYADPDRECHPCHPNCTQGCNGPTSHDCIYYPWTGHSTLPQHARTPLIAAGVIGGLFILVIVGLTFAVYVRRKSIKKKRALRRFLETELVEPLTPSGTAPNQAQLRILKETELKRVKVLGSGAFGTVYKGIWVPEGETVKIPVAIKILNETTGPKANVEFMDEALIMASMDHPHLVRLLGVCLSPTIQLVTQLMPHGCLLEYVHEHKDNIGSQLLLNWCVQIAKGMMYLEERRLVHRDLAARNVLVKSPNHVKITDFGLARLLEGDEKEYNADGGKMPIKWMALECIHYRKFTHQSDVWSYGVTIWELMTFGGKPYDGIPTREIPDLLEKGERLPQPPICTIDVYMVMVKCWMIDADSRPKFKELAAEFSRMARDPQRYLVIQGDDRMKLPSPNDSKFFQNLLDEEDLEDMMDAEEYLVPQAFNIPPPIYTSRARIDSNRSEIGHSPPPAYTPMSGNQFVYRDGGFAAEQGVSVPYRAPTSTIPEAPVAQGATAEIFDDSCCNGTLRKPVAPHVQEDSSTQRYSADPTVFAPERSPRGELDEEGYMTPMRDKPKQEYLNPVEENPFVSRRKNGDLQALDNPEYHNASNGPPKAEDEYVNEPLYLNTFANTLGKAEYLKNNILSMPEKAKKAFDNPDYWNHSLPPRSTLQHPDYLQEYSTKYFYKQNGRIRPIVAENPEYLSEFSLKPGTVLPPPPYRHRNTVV
# Sequence of Ephrin type-A receptor 7 (Homo sapiens) (Q15375 28-998 limits assumed): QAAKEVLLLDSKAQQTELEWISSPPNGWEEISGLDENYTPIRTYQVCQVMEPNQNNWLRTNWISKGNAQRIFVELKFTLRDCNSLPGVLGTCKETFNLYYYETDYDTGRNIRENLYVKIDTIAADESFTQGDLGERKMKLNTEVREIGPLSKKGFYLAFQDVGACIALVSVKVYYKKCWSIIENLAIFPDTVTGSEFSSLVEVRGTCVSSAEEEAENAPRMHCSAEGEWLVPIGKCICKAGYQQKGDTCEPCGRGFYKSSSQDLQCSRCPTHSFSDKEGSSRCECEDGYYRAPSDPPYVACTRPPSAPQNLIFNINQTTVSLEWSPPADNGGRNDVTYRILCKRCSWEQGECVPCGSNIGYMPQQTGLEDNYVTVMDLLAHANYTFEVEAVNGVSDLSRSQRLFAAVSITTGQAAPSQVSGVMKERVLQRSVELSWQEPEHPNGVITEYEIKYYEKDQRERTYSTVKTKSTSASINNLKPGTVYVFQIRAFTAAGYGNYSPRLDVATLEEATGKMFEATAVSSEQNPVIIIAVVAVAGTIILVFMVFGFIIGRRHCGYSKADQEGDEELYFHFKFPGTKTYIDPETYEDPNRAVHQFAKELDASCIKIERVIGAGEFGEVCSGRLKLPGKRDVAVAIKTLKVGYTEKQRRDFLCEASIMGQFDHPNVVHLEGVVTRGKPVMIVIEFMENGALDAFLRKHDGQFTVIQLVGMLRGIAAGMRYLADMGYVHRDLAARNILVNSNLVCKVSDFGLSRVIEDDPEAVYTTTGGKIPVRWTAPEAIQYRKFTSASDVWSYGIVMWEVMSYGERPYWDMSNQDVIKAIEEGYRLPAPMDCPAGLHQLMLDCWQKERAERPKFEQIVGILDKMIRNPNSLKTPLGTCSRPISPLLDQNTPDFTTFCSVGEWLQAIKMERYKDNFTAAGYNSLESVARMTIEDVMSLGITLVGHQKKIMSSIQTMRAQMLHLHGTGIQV
# Sequence of Ephrin type-A receptor 5 (Homo sapiens) (P54756 whole entry): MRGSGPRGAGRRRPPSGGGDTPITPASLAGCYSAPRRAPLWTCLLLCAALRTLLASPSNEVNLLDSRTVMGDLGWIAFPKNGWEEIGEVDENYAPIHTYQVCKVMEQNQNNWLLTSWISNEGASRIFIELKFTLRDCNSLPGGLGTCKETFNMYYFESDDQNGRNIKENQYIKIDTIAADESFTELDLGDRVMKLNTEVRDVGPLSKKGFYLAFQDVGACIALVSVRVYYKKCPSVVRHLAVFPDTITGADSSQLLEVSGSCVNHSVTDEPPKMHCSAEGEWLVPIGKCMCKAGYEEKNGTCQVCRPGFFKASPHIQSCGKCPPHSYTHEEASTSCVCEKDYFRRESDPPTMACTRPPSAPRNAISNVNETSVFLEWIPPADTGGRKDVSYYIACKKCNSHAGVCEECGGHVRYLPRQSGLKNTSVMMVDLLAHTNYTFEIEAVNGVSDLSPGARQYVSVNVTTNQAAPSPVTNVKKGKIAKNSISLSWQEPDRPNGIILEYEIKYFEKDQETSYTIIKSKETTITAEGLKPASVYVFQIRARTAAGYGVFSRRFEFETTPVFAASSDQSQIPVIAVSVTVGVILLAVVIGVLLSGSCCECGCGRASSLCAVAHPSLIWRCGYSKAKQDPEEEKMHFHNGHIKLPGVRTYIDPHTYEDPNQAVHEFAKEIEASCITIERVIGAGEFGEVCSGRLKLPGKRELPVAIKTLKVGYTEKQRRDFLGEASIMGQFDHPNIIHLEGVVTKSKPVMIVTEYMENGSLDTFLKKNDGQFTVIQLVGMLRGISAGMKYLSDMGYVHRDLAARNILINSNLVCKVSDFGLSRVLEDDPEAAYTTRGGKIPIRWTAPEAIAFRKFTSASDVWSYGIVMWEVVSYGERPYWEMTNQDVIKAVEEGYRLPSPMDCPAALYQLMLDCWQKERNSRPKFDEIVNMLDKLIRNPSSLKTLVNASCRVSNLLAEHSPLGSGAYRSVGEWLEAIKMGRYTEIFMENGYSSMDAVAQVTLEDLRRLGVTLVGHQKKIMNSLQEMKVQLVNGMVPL
structure (smiles),measurement,setting,value
O=c1cc(N2CCOCC2)oc2c(-c3ccccc3)cccc12,residual activity,[1],77%
same,residual activity,[2],79%
same,residual activity,[3],79%
same,residual activity,[4],65%
N#C/C(=C\c1ccc(O)c(O)c1)C(=O)NCc1ccccc1,residual activity,[5],101%
same,residual activity,[6],104%
same,residual activity,[2],85%
same,residual activity,[7],133%
same,residual activity,[8],129%
same,residual activity,[9],102%
same,residual activity,[10],127%
O=S(=O)(NCCNC/C=C/c1ccc(Br)cc1)c1cccc2cnccc12,residual activity,[5],117%
same,residual activity,[4],74%
